Assay results as given in PubChem BioAssay AID743088 (The Scripps Research Institute Molecular Screening Center, 2013).
Values without a mark were called inactive.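 How the source made its calls: active means binding inhibited by at least 50%, or stimulated by at least 50%, shown as inhibition of -50% or lower; inactive means the rest.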

Test system: Rolipram
Experiment: off-target binding across receptor panel, profiling panel, selectivity assay for AVPR1a antagonist project, biochemical, Panlabs HitProfilingScreen (AID 743088)
Settings: Panlabs radioligand binding panel, 30 targets, at 10 µM, stronger effect = higher value

O=C(C1CCN(c2ccc(Cl)cn2)CC1)N(CC1CC1)c1ccc(Cl)cc1
inhibition of binding: -3%
